# Test results reported in PubChem BioAssay (Tox21).
# Several values for one entry are separate records, joined by “and”; a condition that tells them apart may be missing. Identical values can stand only once. Results filed as inconclusive are left out. Some compounds were tested as several samples or in several runs, with calls that do not always agree. Activity calls are given as the source filed them. The call rests on the fitted dose curve; in most records, active means well fitted cell-killing curve with a large enough effect in the repeat runs; inconclusive means weak or mixed curves, or effect the other way; inactive means flat fitted curve, though single readings scatter.
# Assay: qHTS RealTime-Glo MT Cell Viability Assay in HEK293 cells - 40 hour (AID 1224874); further: nearly all actives have a fitted effect of over 50% in size
# Conditions: RealTime-Glo luminescence; max response: stronger effect = lower value
# Text: U.S. Tox21 Program National Center for Advancing Translational Sciences [NCATS] NIH Chemical Genomics Center [NCGC] U.S. Environmental Protection Agency [EPA] National Institutes of Environmental Health Sciences [NIEHS] National Toxicology Program [NTP] U.S. Food and Drug Administration [FDA] Tox21 Assay Overview: Measure of cell viability is critical in the cell-base assay. Analysis of cell viability is necessary for the characterization of cell responses to cytotoxic drugs and environmental stress. A RealTime-Glo MT Cell Viability Assay to monitor cell viability in real time of continues cell culture during 40 hours of compound treatment was used to screen Tox21 10K library compounds in Hek293 cells. The RealTime-Glo MT Cell Viability Assay is a nonlytic, homogeneous, bioluminescent method to measure cell viability in real time using a simple, plate-based method. The assay involves adding NanoLuc luciferase and a cell-permeant prosubstrate to cells in culture. Viable cells reduce the proprietary prosubstrate to generate a substrate for NanoLuc luciferase. This substrate diffuses from cells into the surrounding culture medium, where it is rapidly used by the NanoLuc Enzyme to produce a luminescent signal. The signal correlates with the number of viable cells, making the assay well suited for cytotoxicity studies.
# Tox21 Assay Protocol Summary: The mixture of Hek293 cell suspension and reagents were dispensed at 600cells/6 ul/well in 1536-well tissue culture treated black solid bottom plates using a Multidrop dispenser. After the assay plates were incubated at a 37 C/5% CO2 incubator for 5 hours, 23 nL of compounds dissolved in DMSO, positive and negative controls was transferred to the assay plate by a pintool work station. The plates were incubated at 37 C for 40 hours. The luminescence intensity were measured at 0h, 8h, 16h, 24h, 32h and 40h time points using ViewLux plate reader during compound treatment.
# On the % scale 0 is the no-effect control and ±100 the full control effect; potency means the concentration at half of the fitted maximal effect.
Compound,max response,Potency
O=C(c1ccccc1)c1ccccc1,-7.38% (inactive) and -0.339% (inactive) and 9.06% (inactive),
Nc1ccc(C(=O)O)cc1,-12% (inactive) and -18.6% (inactive) and -17.3% (inactive),
O=C1CN(/N=C/c2ccc([N+](=O)[O-])o2)C(=O)N1,-21.3% (inactive) and -17.7% (inactive),
OC(Cn1cncn1)(Cn1cncn1)c1ccc(F)cc1F,7.44% (inactive) and 0.305% (inactive) and 5.93% (inactive),
Cc1cc(=O)n(-c2ccccc2)n1C,5.11% (inactive) and 3.11% (inactive) and 1.5% (inactive),
O=C(O)CS,1.63% (inactive) and 9.97% (inactive) and 1.26% (inactive),
CC(C)[C@@H]1CC[C@@H](C)C[C@H]1O,3.82% (inactive) [middle of 5 runs],
CCC1(c2ccccc2)C(=O)NCNC1=O,-6.46% (inactive) and 0.966% (inactive) and 0.298% (inactive),
CCCCOC(=O)CC(CC(=O)OCCCC)(OC(C)=O)C(=O)OCCCC,-6.55% (inactive) and -23.8% (inactive) and -22.3% (inactive),
Cc1noc(NS(=O)(=O)c2ccc(N)cc2)c1C,3.99% (inactive) and 6.51% (inactive) and 6.27% (inactive),
CCCNC(=O)NS(=O)(=O)c1ccc(Cl)cc1,1.38% (inactive) and -0.751% (inactive) and 0.902% (inactive),
O=C(O)c1cc(N=Nc2ccc(S(=O)(=O)Nc3ccccn3)cc2)ccc1O,-2.85% (inactive) and -13.7% (inactive) and 1.5% (inactive),
CC(=O)Nc1nnc(S(N)(=O)=O)s1,3.91% (inactive) and 1.75% (inactive) and 9.79% (inactive),
COc1ccc2[nH]cc(CCNC(C)=O)c2c1,-2.36% (inactive) and -20% (inactive) and 4.03% (inactive),
O=NO,1.94% (inactive) and 6.27% (inactive) and -0.835% (inactive),
c1ccc2[nH]ccc2c1,8.38% (inactive) and -1.27% (inactive),2.15 µM (active)
Nc1ccc(O)c(C(=O)O)c1,1.04% (inactive) and -2.7% (inactive) and 0.776% (inactive),
O=C(O)c1cccc([N+](=O)[O-])c1,-2.27% (inactive) and 9.34% (inactive) and 3.61% (inactive),
O=C(C1CCCCC1)N1CC(=O)N2CCc3ccccc3C2C1 (stereo not given),-18.7% (inactive),
CC1(C)[C@@H]2CC[C@@]1(C)C(=O)C2,4.23% (inactive) and 1.62% (inactive) and -1.8% (inactive),

Compound,max response,Potency
CC(O)C(=O)O (stereo not given),13.3% (inactive) and 7.35% (inactive) and 12.9% (inactive),
NS(=O)(=O)c1cc(C(=O)O)c(NCc2ccco2)cc1Cl,-14.3% (inactive) and -0.726% (inactive) and 2.65% (inactive),
NC(=O)c1ccccc1O,0.307% (inactive) and -0.424% (inactive) and 11.5% (inactive),
CCCCCCCCCCCCCCCC(=O)O,-14.7% (inactive) and -1.54% (inactive) and -1.33% (inactive),
N=C(N)c1ccc(OCCCCCOc2ccc(C(=N)N)cc2)cc1,,9.73 µM (active) and 16.6 µM (active) and 21.3 µM (active)
C/C=C/c1ccc(OC)cc1,-0.468% (inactive) [middle of 4 runs],
O=C(O)/C=C\C(=O)O,3.82% (inactive) and 7.29% (inactive) and 0.357% (inactive),
CCCN(CCC)S(=O)(=O)c1ccc(C(=O)O)cc1,-6.3% (inactive) and -3.84% (inactive) and 10.6% (inactive),
Cn1cc[nH]c1=S,-1.38% (inactive) and 17.2% (inactive) and 3.37% (inactive),
O=C1NC(=O)c2ccccc21,3.82% (inactive) and -4.14% (inactive) and 5.86% (inactive),
O=C(O)CCCCC(=O)O,4.36% (inactive) and 16.9% (inactive) and 2.15% (inactive),
O=C(c1ccccc1)C(O)c1ccccc1 (stereo not given),5.88% (inactive) and 18.1% (inactive) and 4.15% (inactive),
CCOc1ccc(NC(=O)CC(C)O)cc1 (stereo not given),-0.988% (inactive) and -3.57% (inactive) and -1.9% (inactive),
CC(=O)OCC(COC(C)=O)OC(C)=O,1.3% (inactive) and 11.6% (inactive) and 13.6% (inactive),
CCCC(O)C(CC)CO (stereo not given),0.318% (inactive) and 1.14% (inactive) and 0.567% (inactive),
Cn1c(=O)c2[nH]cnc2n(C)c1=O,0.637% (inactive) and -1.08% (inactive) and -2.33% (inactive),
Cc1ccc(O)cc1,8.24% (inactive) [middle of 4 runs],
CCCCC1C(=O)N(c2ccccc2)N(c2ccccc2)C1=O,-7.32% (inactive) and -1.19% (inactive) and 8.39% (inactive),
NC(=O)c1cnccn1,-0.816% (inactive) and 11.3% (inactive) and 0.0586% (inactive),
